Reference: PubChem BioAssay AID504773 (Broad Institute, 2011)
Results with a measured potency or affinity are listed apart. The source made the active and inactive calls.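 How the source made its calls: active means polarization signal falls with dose and the fitted half-maximal concentration is at or below ten times the sample's top valid dose; inconclusive means flat curve at 30 to 70% inhibition, or poor fit; inactive means signal rises, flat within 30%, or potency beyond limit.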

Target: Golgi-associated PDZ and coiled-coil motif-containing protein (Homo sapiens) (UniProt Q9HD26)
Experiment: CAL PDZ peptide-binding inhibitors, dose response, biochemical, fluorescence polarization, Cerulean-tagged CAL PDZ, cherry-picks (AID 504773)
Details: 1 h; series mostly up to 50 µM

Compound	outcome
CC(C)OC(=O)C1CC(C)(O)C(=O)C(C(=O)OC(C)C)C1c1ccc([N+](=O)[O-])cc1 (stereo unspecified)	inactive
COc1ccccc1C(=O)Nc1ccc2c(c1)CN(C(=O)CSC)CC2	inactive
COc1ccc(C(=O)N2CCCc3ccccc32)cc1Br	inactive
C(=C/c1nccc2c1[nH]c1ccccc12)/c1ccc2c(c1)OCO2	inactive
CCN(C(=O)CSc1ncccc1C(=O)O)C1CCCCC1	inactive
CC(=O)NC(Cc1ccccc1)C(C)=O (stereo unspecified)	inactive
Cc1ccc2nc3c(nc2c1)-c1ccccc1C3=O	inactive
CN1CC(=O)N(CC(=O)Nc2ccc(Br)cc2F)C1=O	inactive
CCOCCCNC(=O)c1ccc2c(=O)n(Cc3ccc4c(c3)OCO4)c(=S)[nH]c2c1	inactive
COc1ccc(Oc2nc3c(c(=O)n(C)c(=O)n3C)n2C)cc1	inactive
O=[N+]([O-])c1ccccc1/C=N/Nc1nc(N2CCCC2)nc(N2CCCC2)n1	inactive
CCCC(=O)OCC(=O)Nc1ccccc1C#N	inactive
CCOC(=O)/C(N=Nc1ccc2c(c1)OCO2)=C(\C)O	inactive
O=P(O)(COc1ccccc1)COc1ccccc1	inactive
Cc1ccc(-n2c(SCC(N)=O)nnc2-c2ccco2)cc1	inactive
O=C1CN(C(=O)CC2C(=O)NCCN2Cc2ccccc2C(F)(F)F)CCN1 (stereo unspecified)	inactive
CC(=O)Nc1ccc(Nc2ccc3nonc3c2[N+](=O)[O-])cc1	inactive
CCN1C(=O)CS/C1=N\S(=O)(=O)c1ccc(Cl)cc1	inactive
CCc1ccc(C2CC(=O)N(c3cccc(F)c3)C3=C2C(=O)OC3)cc1 (stereo unspecified)	inactive

Compound	outcome
COCCN(Cc1nc(C(c2ccccc2)c2ccccc2)no1)C(C)C	inactive
COc1ccc(Nc2cccccc2=O)cc1	inactive
COc1cc(Cl)c(CN2CCCC(CO)(Cc3cccc(Cl)c3)C2)cc1OC (stereo unspecified)	inactive
COc1cccc(N2CCN(C(=O)c3ccc(-c4ccccc4)cc3)CC2)c1	inactive
FC(F)(F)Oc1ccc(NC(=S)NCCCN2CCOCC2)cc1	inactive
COc1ccc(/C=C/C(=O)Nc2ccc3nc4n(c(=O)c3c2)CCCC4)cc1OC	inactive
CC(CN1CCCC1)OC(=O)C(c1ccccc1)c1ccccc1 (stereo unspecified)	inactive
CCOc1ccc(C(=O)NCC(=O)N2CCC(C)CC2)cc1OCC	inactive
COc1ccccc1NC(=O)N(c1c(N)n(Cc2ccccc2)c(=O)[nH]c1=O)C1CCCC1	inactive
Cc1cc(C)nc(CCNC(=O)c2cc(COc3c(C)cccc3C)on2)n1	inactive
CCN(CC)CCn1c(SCC(=O)NCc2ccccc2)nc2c(sc3ccccc32)c1=O	inactive
Cc1ccc(CNC2CCCCC2)s1	inactive
O=C(CCCn1c(=S)[nH]c2cc3c(cc2c1=O)OCO3)N1CCN(c2ccc(Cl)cc2)CC1	inactive
CCOC(=O)c1ccc(N=C2SC(C(=O)NC)CC(=O)N2Cc2ccc(F)cc2)cc1 (stereo unspecified)	inactive
CS(=O)(=O)c1ccc(Cl)c(NC(=O)COC(=O)c2c(Cl)cccc2Cl)c1	inactive
CCOc1ccc(S(=O)(=O)N2CCCCC2)c(C)c1C	inactive
O=C(NNS(=O)(=O)c1ccc(Cl)cc1)c1cccs1	inactive
Cc1cccc(C(=O)Nc2nnc(COc3ccccc3)s2)c1	inactive
O=C(c1ccccc1Cl)N(Cc1ccc(Cl)c(Cl)c1)N1C(=O)CCCC1=O	inactive

Compound	outcome
Cc1ccccc1CN(C)C(C)C(=O)Nc1ccccc1F (stereo unspecified)	inactive
CN(C)S(=O)(=O)c1ccc(Cl)c(NC(=O)CSc2nnnn2-c2ccc(O)cc2)c1	inactive
Cc1ccc2cc(C#N)c(N3CCCN(S(=O)(=O)c4ccccc4)CC3)nc2c1	inactive
CCCCN1CC(O)=C(c2nc(-c3ccc(Cl)cc3)cs2)C1=N	inactive
COc1ccc(Br)c(C(=O)NC2CCCC2)c1	inactive
CC(O)CNCCCOc1cccc(Oc2ccccc2)c1 (stereo unspecified)	inactive
C=CCn1c(NC(=O)c2ccco2)nc2ccccc21	inactive
O=C(NNC(=O)c1c(F)cccc1F)c1sccc1-n1cccc1	inactive
CC(=O)N1CCN(c2ccc(NC(=O)C(c3ccccc3)c3ccccc3)cc2)CC1	inactive
COC(=O)C(C(=O)OC)c1ccc(N)cc1	inactive
COc1ccc(CN(C)C(C)C(=O)NC2CCCc3ccccc32)cc1 (stereo unspecified)	inactive
O=C(c1ccc([N+](=O)[O-])cc1)N1CCC(Cc2ccccc2)CC1	inactive
O=C(Oc1c(CN2CCOCC2)cc(Cl)c2cccnc12)c1ccc(F)cc1	inactive
Cc1nc2ccc(Br)cn2c1C(=O)N/N=C\c1ccc(C(C)C)cc1	inactive
Cc1ccc(NC(=O)CN(C)CC(=O)Nc2cccc(F)c2)cc1S(=O)(=O)N1CCCCCC1	inactive
O=C(NC1CCCCCCC1)c1cc([N+](=O)[O-])ccc1Cl	inactive
O=C(c1c(Cl)cccc1Cl)N1CCCCCC1	inactive
Cc1cc(SCC(=O)OCC(=O)c2c(N)n(C)c(=O)n(C)c2=O)c(C)cc1Br	inactive
